Test [1] deals with Ubiquitin carboxyl-terminal hydrolase 1 (Homo sapiens) (UniProt O94782). Description: Inhibitors of USP1/UAF1: Pilot qHTS (AID 504865).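 Further: rhodamine fluorescence freed from ubiquitin-rhodamine substrate followed over time; top concentration of the series differs between compounds; nearly all actives have a fitted effect of over 35% in size.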 Summed up: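 USP1/UAF1 complex (1nM) preincubated with compound 15 min at room temperature, then Ub-Rho substrate (150nM final) added. Fluorescence read kinetically at 480/540 nm, 6 reads every 60 seconds. Buffer: 50mM HEPES pH 7.8, 0.5mM EDTA, 0.1 mg/ml BSA, 1mM TCEP, 0.01% Tween-20.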

Test [2] concerns the target Luciferin 4-monooxygenase (Photinus pyralis) (UniProt P08659). Description: Biochemical firefly luciferase enzyme assay for NPC (AID 624030).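 Further: purified P. pyralis luciferase at 10 nM with luciferin and ATP substrate; nearly all actives have a fitted effect of over 70% in size.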 Summed up: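 Purified P. pyralis luciferase at 10 nM in 50 mM Tris Acetate (final), luminescence read within 5 minutes of enzyme addition to compounds. Activity normalised to PTC124 versus DMSO; concentration-response curves classed by r2, magnitude and activity.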

Test [3] in a line: S16 Schwann cell viability assay (CellTiter-Glo assay) (AID 624031).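 Further: native untransfected S16 rat Schwann cells; nearly all actives have a fitted effect of over 70% in size.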 Summed up: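 Rat S16 Schwann cells without reporter constructs received compound or DMSO for 24 h at 37 °C under 5% CO2. Cellular ATP was then quantified by CellTiter-Glo luminescence, with vehicle wells defined as 0% activity and cell-free wells as reference.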
On the technique in general: Cellular ATP, detected with luciferase, serves as a proxy for viable cell number.

The nature of test [4]: S16 Schwann cell PMP22 intronic element firefly luciferase assay (AID 624032). Further: nearly all actives have a fitted effect of over 30% in size. In a few lines:
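Rat S16 Schwann cells stably carrying firefly luciferase driven by a PMP22 intronic element, in 10% FBS, treated 24 h at 37 C. ONE-Glo luminescence normalized to PTC124 control and DMSO (0%); curves classed by r2, magnitude and activity.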

Test [5] can be described thus: S16 Schwann cell PMP22 intronic element beta-lactamase assay (AID 624044; calls by dose curve; further: nearly all actives have a fitted effect of over 15% in size). In a few lines: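 Beta-lactamase reporter under a PMP22 intronic regulatory element in stable S16 rat Schwann cells; 24 h compound exposure. 460 nm blue signal normalized between DMSO (0%) and potassium clavulanate, with 535 nm FRET tracking viability; curves classed by r2 and response.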
The test system of a further test is 3D7. Description: qHTS profiling for inhibitors of Plasmodium falciparum proliferation (AID 504749). Further: nearly all actives have a fitted effect of over 60% in size. Further: potency means the concentration at half of the fitted maximal effect. The settings on record: P. falciparum in erythrocytes, SYBR Green DNA, 72 h; series mostly up to 28.7 µM. In a few lines:
(§1)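 SYBR Green fluorescence (ex 485 nm, em 535 nm) reports parasite DNA after 72 h compound exposure of infected red cells at 0.3% parasitemia, 2.5% hematocrit; signal normalized to 0.29 uM artemisinin and vehicle wells.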
For orientation: Quantitative high-throughput screening tests each substance at several concentrations.

Another test relates to 7G8. The test is described as above. The settings on record: P. falciparum in erythrocytes, SYBR Green DNA, 72 h; series mostly up to 28.7 µM. In a few lines: as §1
The test system of a further test is AA1029. Described as above. The conditions noted are these: P. falciparum in erythrocytes, SYBR Green DNA, 72 h; series mostly up to 28.7 µM. Summed up:
as §1

A further test has as its system CP211. The test is described as above. The conditions noted are these: P. falciparum in erythrocytes, SYBR Green DNA, 72 h; series mostly up to 28.7 µM. Summed up: as §1
A further test concerns CP217. Described as above. The conditions noted are these: P. falciparum in erythrocytes, SYBR Green DNA, 72 h; series mostly up to 28.7 µM. Summed up: as §1
Another test has as its system CP260. Described as above. The conditions noted are these: P. falciparum in erythrocytes, SYBR Green DNA, 72 h; series mostly up to 28.7 µM. In a few lines:
as §1

The test system of another test is CP286. The description is as above. The conditions noted are these: P. falciparum in erythrocytes, SYBR Green DNA, 72 h; series mostly up to 28.7 µM. Summed up: as §1
In the next test the test system is DFO2036. Described as above. The settings on record: P. falciparum in erythrocytes, SYBR Green DNA, 72 h; series mostly up to 28.7 µM. In a few lines: as §1
The subject of a further test is DIV14. The description is as above. The conditions noted are these: P. falciparum in erythrocytes, SYBR Green DNA, 72 h; series mostly up to 28.7 µM. In a few lines:
as §1

The subject of another test is Dd2. The test is described as above. The settings on record: P. falciparum in erythrocytes, SYBR Green DNA, 72 h; series mostly up to 28.7 µM. Summed up:
as §1

Another test has as its system GB4. Described as above. The conditions noted are these: P. falciparum in erythrocytes, SYBR Green DNA, 72 h; series mostly up to 28.7 µM. In a few lines: as §1
The test system of another test is ICS. The description is as above. The conditions noted are these: P. falciparum in erythrocytes, SYBR Green DNA, 72 h; series mostly up to 28.7 µM. Summed up: as §1
In another test the test system is N140. The description is as above. The settings on record: P. falciparum in erythrocytes, SYBR Green DNA, 72 h; series mostly up to 28.7 µM. In a few lines:
as §1

In the next test the test system is PC15. The description is as above. The settings on record: P. falciparum in erythrocytes, SYBR Green DNA, 72 h; series mostly up to 28.7 µM. In a few lines:
as §1

The next test has as its system TAB165. Described as above. The settings on record: P. falciparum in erythrocytes, SYBR Green DNA, 72 h; series mostly up to 28.7 µM. Summed up:
as §1

Records with an inconclusive call do not appear. The source made the active and inactive calls. Unless noted, the call rests on the fitted dose curve; in most records, active means well fitted curve in the direction sought with a large enough effect; inconclusive means small, poorly fitted or top-dose-only effect, or another doubt; inactive means no such curve, though single readings can be large; an effect the other way counts as inactive or inconclusive.

Sequence of Luciferin 4-monooxygenase (Photinus pyralis) (P08659 whole entry, looked up): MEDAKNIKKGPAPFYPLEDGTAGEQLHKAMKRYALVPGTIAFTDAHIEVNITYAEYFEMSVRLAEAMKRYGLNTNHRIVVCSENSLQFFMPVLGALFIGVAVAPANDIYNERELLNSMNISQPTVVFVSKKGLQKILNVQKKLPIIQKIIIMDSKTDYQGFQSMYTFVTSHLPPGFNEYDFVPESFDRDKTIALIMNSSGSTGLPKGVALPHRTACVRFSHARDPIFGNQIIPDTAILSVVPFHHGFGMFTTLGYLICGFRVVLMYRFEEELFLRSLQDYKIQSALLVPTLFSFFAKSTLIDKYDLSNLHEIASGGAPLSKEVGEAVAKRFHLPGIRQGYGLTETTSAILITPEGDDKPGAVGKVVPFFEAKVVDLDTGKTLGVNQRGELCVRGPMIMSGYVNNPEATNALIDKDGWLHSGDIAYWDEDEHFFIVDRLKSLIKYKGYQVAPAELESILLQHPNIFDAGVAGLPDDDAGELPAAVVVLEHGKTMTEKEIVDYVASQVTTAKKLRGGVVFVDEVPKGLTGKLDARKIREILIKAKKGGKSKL
Sequence of Ubiquitin carboxyl-terminal hydrolase 1 (Homo sapiens) (O94782 whole entry, looked up): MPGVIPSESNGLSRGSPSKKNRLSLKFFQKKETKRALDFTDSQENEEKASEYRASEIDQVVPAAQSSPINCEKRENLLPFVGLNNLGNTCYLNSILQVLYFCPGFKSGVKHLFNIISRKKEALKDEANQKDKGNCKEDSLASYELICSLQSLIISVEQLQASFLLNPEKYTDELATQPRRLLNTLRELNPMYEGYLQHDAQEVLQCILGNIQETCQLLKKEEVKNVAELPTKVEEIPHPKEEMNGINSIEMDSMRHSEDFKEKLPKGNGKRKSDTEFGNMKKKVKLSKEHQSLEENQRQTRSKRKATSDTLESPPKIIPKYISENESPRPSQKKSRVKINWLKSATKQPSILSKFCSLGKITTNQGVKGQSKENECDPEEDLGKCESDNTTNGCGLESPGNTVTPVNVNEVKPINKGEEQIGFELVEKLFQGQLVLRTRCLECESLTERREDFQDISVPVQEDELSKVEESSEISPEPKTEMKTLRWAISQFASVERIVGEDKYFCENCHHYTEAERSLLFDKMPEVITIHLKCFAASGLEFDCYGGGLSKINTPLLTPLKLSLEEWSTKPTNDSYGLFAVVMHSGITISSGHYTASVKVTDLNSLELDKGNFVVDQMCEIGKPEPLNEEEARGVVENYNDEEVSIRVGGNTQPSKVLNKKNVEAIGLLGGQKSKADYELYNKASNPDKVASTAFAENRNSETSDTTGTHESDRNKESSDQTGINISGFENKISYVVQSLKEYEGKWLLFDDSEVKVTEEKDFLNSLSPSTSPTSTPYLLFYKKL

For `Cc1onc(-c2c(F)cccc2Cl)c1C(=O)N[C@@H]1C(=O)N2[C@H]1SC(C)(C)[C@H]2C(=O)O`, the Potency result (in [1]; in [3]; in test [4]; with 3D7; with 7G8; in the test on AA1029) was “inactive” in each case. The Potency result in the test on CP211, in the test with CP217, with CP260, with CP286, in the test on DFO2036 and in the test on DIV14 was “inactive” throughout. The Potency result in the test on Dd2, with GB4, with ICS, with N140, in the test with PC15 and in the test with TAB165 was “inactive” each time. In addition, the call in test [2] and in [5] was inactive.

On to `CC(C)(C)c1ccc(CN2CCN([C@H](c3ccccc3)c3ccc(Cl)cc3)CC2)cc1`, for which the Potency result (in [1]; in test [3]; in test [4]; in the test with CP211) was “inactive” each time. For the same compound, the outcome in test [2] and in test [5] was inactive. For the same compound, the Potency was 6.31 µM (active) in the test on 3D7; 3.55 µM (active) with 7G8; 8.91 µM (active) in the test on AA1029; 8.91 µM (active) in the test on CP217; 7.08 µM (active) with CP260; 4.47 µM (active) in the test on CP286. The Potency in the test with DIV14 was 15.1 µM (active); with Dd2 it was 8.91 µM (active); with GB4, 15.1 µM (active); in the test on ICS, 2.51 µM (active); in the test with N140, 7.08 µM (active); in the test with PC15, 11.2 µM (active). For the same compound, the Potency with TAB165 was 7.94 µM (active).

These data come from PubChem BioAssay (NCATS).
